# Results: the supplement of paper PMC11738630
# Test system: Salmonella enterica serovar Typhimurium 14028s
# Assay: approximate change in surviving CFU after surface colonization relative to water-only control (log10 CFU/mL change); higher = more surviving bacteria (less inhibition of surface colonization)
# Conditions: not stated (Biolog proprietary concentration), surface: plastic 96-well plate, 20-24 h at 25 °C
smiles,measurement,setting,value
O=C(CO)[C@@H](O)[C@H](O)[C@@H](O)C(=O)O [5-Keto-D-Gluconic Acid],approximate change in surviving CFU (log10),"Biolog plate: PM2, Biolog well: E12",0.708
COC(=O)[C@@H](C)O [D-Lactic Acid Methyl Ester],approximate change in surviving CFU (log10),"Biolog plate: PM2, Biolog well: F1",-0.15
O=C(O)C(=O)O [Oxalic Acid],approximate change in surviving CFU (log10),"Biolog plate: PM2, Biolog well: F4",0.429
O=C(CO)CO [Dihydroxy Acetone],approximate change in surviving CFU (log10),"Biolog plate: PM2, Biolog well: H9",-4.4
N[C@@H](Cc1c[nH]c2ccccc12)C(=O)O [L-Tryptophan],approximate change in surviving CFU (log10),"Biolog plate: PM3, Biolog well: B12",-1.05
N[C@@H](Cc1ccc(O)cc1)C(=O)O [L-Tyrosine],approximate change in surviving CFU (log10),"Biolog plate: PM3, Biolog well: C1",0.3
N[C@H](CCC(=O)O)C(=O)O [D-Glutamic Acid],approximate change in surviving CFU (log10),"Biolog plate: PM3, Biolog well: C6",0.837
NO [Hydroxylamine],approximate change in surviving CFU (log10),"Biolog plate: PM3, Biolog well: D4",-0.687
"CC(O)C(N)=O (racemic) [D,L-Lactamide]",approximate change in surviving CFU (log10),"Biolog plate: PM3, Biolog well: E7",-1.78
Nc1nc2c(ncn2[C@@H]2O[C@H](CO)[C@@H](O)[C@H]2O)c(=O)[nH]1 [Guanosine],approximate change in surviving CFU (log10),"Biolog plate: PM3, Biolog well: F7",-0.172
NC(=O)NC1NC(=O)NC1=O (stereo unspecified) [Allantoin],approximate change in surviving CFU (log10),"Biolog plate: PM3, Biolog well: G5",0.258
C[C@H](N)C(=O)N[C@@H](CC(=O)O)C(=O)O,approximate change in surviving CFU (log10),"Biolog plate: PM3, Biolog well: H1",0.58
C[C@H](N)C(=O)N[C@@H](CCC(N)=O)C(=O)O,approximate change in surviving CFU (log10),"Biolog plate: PM3, Biolog well: H2",0.0644
C[C@H](N)C(=O)N[C@H](C(=O)O)[C@@H](C)O,approximate change in surviving CFU (log10),"Biolog plate: PM3, Biolog well: H7",-0.0215
O[C@@H]1[C@H](O)[C@H](O)CO[C@H]1O [D-Ribose],approximate change in surviving CFU (log10),"Biolog plate: PM1, Biolog well: C4",0.172
OC[C@H]1O[C@H](OC[C@H]2OC(O)[C@H](O)[C@@H](O)[C@@H]2O)[C@H](O)[C@@H](O)[C@H]1O (stereo partly drawn) [D-Melibiose],approximate change in surviving CFU (log10),"Biolog plate: PM1, Biolog well: C11",1.82
"CC(O)CO (stereo unspecified) [1,2-Propanediol]",approximate change in surviving CFU (log10),"Biolog plate: PM1, Biolog well: D4",-0.3
OC[C@H]1O[C@@](CO)(O[C@H]2O[C@H](CO)[C@@H](O)[C@H](O)[C@H]2O)[C@@H](O)[C@@H]1O [Sucrose],approximate change in surviving CFU (log10),"Biolog plate: PM1, Biolog well: D11",0.987
O=C(O)C(O)C(O)C(=O)O (stereo unspecified) [m-Tartaric Acid],approximate change in surviving CFU (log10),"Biolog plate: PM1, Biolog well: E2",1.04
CCCCCCCC/C=C\CCCCCCCC(=O)OCCOCC(OCCO)C1OCC(OCCO)C1OCCO (stereo unspecified) [Tween 80],approximate change in surviving CFU (log10),"Biolog plate: PM1, Biolog well: E5",-0.58
CO[C@@H]1O[C@H](CO)[C@@H](O)[C@H](O)[C@H]1O [B-Methyl-D-Glucoside],approximate change in surviving CFU (log10),"Biolog plate: PM1, Biolog well: E8",1.33
Nc1ncnc2c1ncn2[C@H]1C[C@H](O)[C@@H](CO)O1 [2-Deoxy Adenosine],approximate change in surviving CFU (log10),"Biolog plate: PM1, Biolog well: E11",1.37
O=C(O)/C=C/C(=O)O [Fumaric Acid],approximate change in surviving CFU (log10),"Biolog plate: PM1, Biolog well: F5",0.88
NCC(=O)N[C@@H](CCC(=O)O)C(=O)O [Glycyl-L-Glutamic Acid],approximate change in surviving CFU (log10),"Biolog plate: PM1, Biolog well: G1",1.22
CC(=O)CC(=O)O [Acetoacetic Acid],approximate change in surviving CFU (log10),"Biolog plate: PM1, Biolog well: G7",0.172
OC[C@H]1O[C@@H](O[C@H]2[C@H](O)[C@@H](O)[C@H](O[C@H]3[C@H](O)[C@H](O)[C@H](O[C@@H]4[C@H](O)[C@H](O)[C@H](O)O[C@@H]4CO)O[C@@H]3CO)O[C@@H]2CO)[C@@H](O)[C@@H](O)[C@@H]1O [Mannan],approximate change in surviving CFU (log10),"Biolog plate: PM2, Biolog well: A11",0.837
OC[C@H](O)C(O)[C@@H](O)CO [L-Arabitol],approximate change in surviving CFU (log10),"Biolog plate: PM2, Biolog well: B7",1.12
OC[C@@H](O)[C@@H](O)CO [i-Erythritol],approximate change in surviving CFU (log10),"Biolog plate: PM2, Biolog well: B10",1.35
C[C@@H](O)[C@H](O)[C@H](O)[C@@H](O)C=O [D-Fucose],approximate change in surviving CFU (log10),"Biolog plate: PM2, Biolog well: B11",-0.408
O=C[C@H](O)[C@@H](O)[C@H](O)[C@H](O)CO[C@@H]1O[C@H](CO)[C@@H](O)[C@H](O)[C@H]1O [Gentiobiose],approximate change in surviving CFU (log10),"Biolog plate: PM2, Biolog well: C1",1.09
CO[C@@H]1OC[C@@H](O)[C@H](O)[C@H]1O [b-Methyl-D-Xyloside],approximate change in surviving CFU (log10),"Biolog plate: PM2, Biolog well: C11",-0.215
O=C(O)c1ccccc1O [2-Hydroxy Benzoic Acid (Salicylic Acid)],approximate change in surviving CFU (log10),"Biolog plate: PM2, Biolog well: E6",-1.72
O=C(O)CC(=O)O [Malonic Acid],approximate change in surviving CFU (log10),"Biolog plate: PM2, Biolog well: F2",0.0859
O=C(O)CCCCCCCCC(=O)O [Sebacic Acid],approximate change in surviving CFU (log10),"Biolog plate: PM2, Biolog well: F8",0.429
C/C=C/C=C/C(=O)O [Sorbic Acid],approximate change in surviving CFU (log10),"Biolog plate: PM2, Biolog well: F9",-2.68
"NCC(O)c1ccc(O)cc1 (racemic) [D,L-Octopamine]",approximate change in surviving CFU (log10),"Biolog plate: PM2, Biolog well: H7",0.987
"CC(=O)C(C)=O [2,3-Butanedione]",approximate change in surviving CFU (log10),"Biolog plate: PM2, Biolog well: H11",-1.61
N [Ammonia],approximate change in surviving CFU (log10),"Biolog plate: PM3, Biolog well: A2",0.0644
CC(=O)N[C@@H](CCC(=O)O)C(=O)O [N-Acetyl-L-Glutamic Acid],approximate change in surviving CFU (log10),"Biolog plate: PM3, Biolog well: D1",0.751
O=C(O)CC[C@@H](C(=O)O)N1C(=O)c2ccccc2C1=O [N-Phthaloyl-L-Glutamic Acid],approximate change in surviving CFU (log10),"Biolog plate: PM3, Biolog well: D2",-0.343
NCCCCN=C(N)N [Agmatine],approximate change in surviving CFU (log10),"Biolog plate: PM3, Biolog well: D12",-0.193
N[C@@H]1C(O)O[C@H](CO)[C@@H](O)[C@@H]1O (stereo partly drawn) [D-Mannosamine],approximate change in surviving CFU (log10),"Biolog plate: PM3, Biolog well: E10",-1.09
CC(=O)N[C@@H]1C(O)O[C@H](CO)[C@@H](O)[C@@H]1O (stereo partly drawn) [N-Acetyl-D-Mannosamine],approximate change in surviving CFU (log10),"Biolog plate: PM3, Biolog well: F1",0.15
Nc1nc2[nH]cnc2c(=O)[nH]1 [Guanine],approximate change in surviving CFU (log10),"Biolog plate: PM3, Biolog well: F6",-2.83
Oc1nc(O)c2nc(O)[nH]c2n1,approximate change in surviving CFU (log10),"Biolog plate: PM3, Biolog well: G3",1.14
C[C@H](N)C(=O)N[C@@H](Cc1cnc[nH]1)C(=O)O,approximate change in surviving CFU (log10),"Biolog plate: PM3, Biolog well: H5",-0.258
NCC(=O)N[C@@H](CCC(N)=O)C(=O)O,approximate change in surviving CFU (log10),"Biolog plate: PM3, Biolog well: H9",0.129
C[C@@H](N)C(=O)O [D-Alanine],approximate change in surviving CFU (log10),"Biolog plate: PM1, Biolog well: A9",0.622
same,approximate change in surviving CFU (log10),"Biolog plate: PM3, Biolog well: C3",0.343
N[C@@H](Cc1ccccc1)C(=O)O [L-Phenylalanine],approximate change in surviving CFU (log10),"Biolog plate: PM2, Biolog well: H2",-0.322
same,approximate change in surviving CFU (log10),"Biolog plate: PM3, Biolog well: B8",-0.215
NC(=O)[C@H]1O[C@@H](O)[C@H](O)[C@@H](O)[C@@H]1O [Glucuronamide],approximate change in surviving CFU (log10),"Biolog plate: PM1, Biolog well: H7",1.03
same,approximate change in surviving CFU (log10),"Biolog plate: PM3, Biolog well: E6",0.622
N[C@@H](CCC(=O)O)C(=O)O [L-Glutamic Acid],approximate change in surviving CFU (log10),"Biolog plate: PM1, Biolog well: B12",1.24
same,approximate change in surviving CFU (log10),"Biolog plate: PM3, Biolog well: A12",0.279
O[C@H]1[C@H](O)[C@@H](O)[C@H](O)[C@@H](O)[C@H]1O [myo-Inositol],approximate change in surviving CFU (log10),"Biolog plate: PM1, Biolog well: F3",0.902
